We go through 100 molecules from ChEMBL document CHEMBL3988442, “University of Dundee, Small-Polar-MMV Screening Library” (2021).

Structures are written as SMILES. Screen size: about 48,000 compounds; about 13,000 (27%) showed an effect of 50% or more. This is one part of the list.

The subject of the assay is Wolbachia pipientis. Put plainly: Anti-Wolbachia Cell-Based Screen. Further details: scale not given: in the data most compounds retested in dose-response had high values. In kind it is functional. The settings on record: 5 µM.
`c1cc(-c2nnc(C3(c4ccc5c(c4)OCO5)CCOCC3)o2)ccn1`: the “Percent Effect” value stood at -12.56%. As to `CCOc1cc(C)nc(N2CCN(Cc3nccn3C)CC2)n1`, the “Percent Effect” value came to 4.632%.

With `CCCc1cc(C(=O)N(Cc2cccnc2)C2CCCCC2)[nH]n1`, the “Percent Effect” value is 21.65%. As to `N#Cc1cc2c(nc1SCc1cc(O)nc(O)n1)CCCC2`, the “Percent Effect” value stood at 96.26%.

`CC1CCN(CCNC(=O)c2cncnc2C(C)C)CC1`: the “Percent Effect” value turned out to be -7.999%. Turning to `CC(=O)N1CCCC1c1cccc(C)c1C` (stereo not given), the “Percent Effect” value is given as 2.963%. As for `CCc1nc(NS(=O)(=O)c2cc(C)ccc2F)no1`, the figure is 7.249%; as for `Cc1nc(C)c(CN2CCC(N(C)Cc3nnc(C4CC4)o3)C2)s1` (stereo not given), 83.42%. `CC(C)n1cc(C(=O)NCCCn2ccnc2)c2n[nH]c(=O)c-2c1`: the “Percent Effect” value stood at 123.9%. As for `Cc1cc2cc(C(=O)N[C@@H]3CC[C@@H](N4CCCC4)[C@@H]3O)ccc2o1`, the figure is 117.2%; as for `COCCCN1C(=O)CC[C@H]2CN(c3ccnc4ccccc34)CC[C@H]21`, -6.412%. As for `Cn1ccnc1CN(CCO)C(=O)C1CCN(C(=O)C2CC2)CC1`, the figure is -5.097%; as for `COc1ncccc1CNC(=O)N1CCC(CN2CCOCC2)CC1`, -11.8%; as for `O=c1cc(CN2CCCC2)nc2n1CCCN(S(=O)(=O)C1CC1)C2`, 95.22%. Take `O=C(c1cccc2c1OCO2)N1CCCC1c1noc(C2CC2)n1` (stereo not given): the “Percent Effect” value was -8.169%.

As for `COCCN1CCO[C@@H]2CN(C(=O)c3ccc4[nH]ccc4c3)CC[C@@H]2C1`, the “Percent Effect” value is recorded as -49.46%.

Turning to `COCCC(=O)N1C[C@@H]2COC[C@]2(COCc2cccnc2)C1`, the “Percent Effect” value was found to be -10.08%. As for `COC(=O)C1(NCc2nc(C)c(C)o2)CCC(C)CC1` (stereo not given), the figure is -8.144%; as for `CCc1cc(NCCNC(=O)c2cccnc2)n2nc(C)c(C)c2n1`, 18.31%. As for `Cn1ccnc1CN1CCC2(CCC(=O)N2CCN2CCCC2)CC1.O=C(O)C(F)(F)F.O=C(O)C(F)(F)F`, the figure is 107.9%; as for `COc1ccc(CN2CCN(C3CCc4ccccc4C3)CC2)cc1O` (stereo not given), 105.5%. As for `O=C(NCC(=O)N1CCCCC1)c1ccc(Cl)cc1I`, the figure is -12.84%; as for `CC(=O)NCCc1ccc(S(=O)(=O)N(C)C(C)C(C)(C)C)s1` (stereo not given), -15.89%.

In the case of `CCc1ccc(CN2C[C@@H]3OCCN(c4ccnc(N(C)C)n4)[C@@H]3C2)o1.O=C(O)C(F)(F)F`, the “Percent Effect” value is recorded as 11.89%.

In the case of `Cc1cc(C(=O)Nc2ccn(CCCN3CCCC3)n2)c(C)o1`, the “Percent Effect” value was found to be 100.8%. For `Cc1cccc2c1nc(CCO)n2-c1ccc(N)nc1`, the “Percent Effect” value is recorded as -17.09%. As for `CC(C)C1CN(c2ncccn2)CCC(=O)N1CC1CC1` (stereo not given), the figure is -33.18%; as for `CC(=O)NC[C@@H]1C=C(C)[C@H](CC(=O)NCCN(C)C)C[C@H]1C(C)C`, 6.725%. As for `CC(=O)C(Cc1ccccc1)NC(=O)CSc1nccn1C1CC1` (stereo not given), the figure is 4.235%; as for `NC(=O)COc1ccc(C(=O)NCCc2ccco2)cc1`, -0.9721%; as for `O=C(N1CCC(O)(C(F)(F)F)C1)C1(c2cccc(Cl)c2)CC1` (stereo not given), -4.685%.

Regarding `CCOCC(=O)N1C[C@@H](O)[C@H](N2CCN(c3ccccc3)CC2)C1`, the “Percent Effect” value was 110.9%. As for `Cc1[nH]ncc1CCCNC(=O)Nc1ccc(C#N)cc1`, the figure is -18.53%; as for `CCCn1ncc(C(=O)N2CCC(N3CCCCC3)CC2)c1C`, -9.333%; as for `CCS(=O)(=O)N1Cc2nccn2CC(Cn2cncn2)C1` (stereo not given), 101.6%. As for `Cc1nc(CN2CCCC(N(C)c3ccc(C#N)cn3)C2)no1` (stereo not given), the figure is 1.567%; as for `O=C1CCc2cc(S(=O)(=O)NC(=O)c3ccc4c(c3)OCO4)ccc2N1`, -58.45%; as for `CC(C)(C)NC(=O)NC(=O)COc1nc(C(C)(C)C)no1`, -2.31%. As for `O=C1CO[C@H]2CN(S(=O)(=O)c3ccccc3)C[C@H]2N1Cc1ccccn1`, the figure is 1.166%; as for `FC(F)(F)C1CN(Cc2cnc3c(-c4ccccc4)cnn3c2)CCO1` (stereo not given), 27.88%; as for `COCCOc1ccccc1NC(C)C(=O)NC(=O)NC(C)(C)C` (stereo not given), 2.141%.

As to `Cc1cnc(N2CCCn3c(nnc3CN(C)C(C)C)C2)nc1.O=C(O)C(F)(F)F`, the “Percent Effect” value was determined as 99.73%. As for `CN(C)C(CNS(=O)(=O)c1ccc(F)cc1F)c1cccn1C` (stereo not given), the figure is -13.11%; as for `COCCNC(=O)[C@H]1C[C@@H]2CCN(c3nncs3)C[C@H]2O1.O=C(O)C(F)(F)F`, -6.597%.

As for `NC(=O)c1cncc(Oc2cccc(CN3CCCC3)c2Cl)n1`, the “Percent Effect” value was 9.192%. Turning to `Cc1ccc(OCC(=O)N(C)Cc2ccc(F)cc2)cn1`, the “Percent Effect” value is reported as -1.613%. Turning to `CCc1sc(-c2nnc(CNC(C)Cn3cccn3)o2)cc1C` (stereo not given), the “Percent Effect” value is on record as -4.192%.

Consider `Cc1cc(C(=O)N2CCCC2c2nnc3n2CCCCC3)no1` (stereo not given), for which the “Percent Effect” value stood at -10.19%. On to `CCCNC(=O)Cn1cc(C#N)c(=O)c2cc(Br)ccc21`, for which the “Percent Effect” value is -9.356%. As for `CCCN1CCCn2nc(CNC(=O)CCc3scnc3C)cc2C1`, the figure is 1.883%. As for `CN(C)C(=O)N1C[C@@H]2CC[C@H](C1)N(Cc1nnc(-c3ccco3)o1)C2`, the figure is 70.33%. With `CCn1c(C)nnc1CN(C)C1CCN(CCCSC)C1` (stereo not given), the “Percent Effect” value was determined as 119.6%.

For `CCNC(=O)NC[C@@H]1C=C(C)[C@H](CC(=O)NCCN(C)C)C[C@H]1C(C)C`, the “Percent Effect” value is on record as -8.573%. As for `CCc1nc(CN2CCCN(C(=O)COCC3CC3)CC2)cs1`, the figure is -1.235%; as for `Cc1ccnc(NC(=O)c2c(C)oc(C)c2C)c1`, 13.28%. In the case of `CN(C)Cc1nc(C(C)(C)NC(=O)C2CC(=O)N(CC3CC3)C2)no1` (stereo not given), the “Percent Effect” value is -8.829%. Take `Cc1nonc1C(=O)N1CC[C@@]2(O)CCN(C3CCCCC3)C[C@H]2C1`: the “Percent Effect” value is reported as -5.278%. As for `CCC(C)NC(=O)Cn1ccc2c(C)nn(CC)c2c1=O` (stereo not given), the figure is 121.4%. As for `Cc1nnc([C@]23COC[C@H]2CN(S(=O)(=O)c2cccnc2)C3)o1.O=C(O)C(F)(F)F`, the figure is 103.4%; as for `Cn1ccc(C(=O)N2CCN(c3ncccn3)CC2)cc1=O`, -7.771%. As for `Cc1ccc(N(C)Cc2nnnn2C2CC2)c(C)c1`, the figure is -2.761%; as for `CC(Cn1ccnc1)NC(=O)N1CCCN(Cc2cccs2)CC1` (stereo not given), 98.79%.

On to `CCC(C)NC(=O)NCCC(=O)N1CCN(c2ccccn2)CC1` (stereo not given), for which the “Percent Effect” value was found to be 129.1%. As for `CC(C)c1ncc(CN2C[C@@H](CN3CCCC3)[C@@H](CO)C2)cn1`, the figure is -18.71%.

In the case of `COCC1CC2(CCN(Cc3nc(C)cs3)CC2)CO1` (stereo not given), the “Percent Effect” value came to 102%. For the molecule `Cc1cnc2c(S(=O)(=O)NCC3CCN(C4CC4)C3)cccc2c1` (stereo not given), the “Percent Effect” value is given as -24.19%. On to `CC(C)(C)c1ncc(CNCC2CN(C3CC3)CCO2)s1` (stereo not given), for which the “Percent Effect” value turned out to be 77.82%.

With `COc1ccc2c(c1)C1(CCN(Cc3cnn(C)c3)CC1)N(C)CC2.O=C(O)C(F)(F)F`, the “Percent Effect” value was 2.583%. As for `CC(C)C(CNC(=O)Nc1cn[nH]c1)N1CCOCC1` (stereo not given), the figure is 97.51%; as for `O=C(Cc1ccc(F)cc1)NCCNS(=O)(=O)c1ccc(F)c(F)c1`, -6.551%; as for `c1cc(-c2ccn(CCN3CCCC3)n2)cc(-c2nccs2)c1`, -3.86%. As for `Cc1csc2c(=O)n3c(nc12)CCN(C(=O)c1ccnn1C)CC3`, the figure is 126.7%.

As for `O=C(O)c1cn(CC2CCCN(c3ccc4ccccc4n3)C2)nn1` (stereo not given), the “Percent Effect” value is on record as -23.62%. As for `O=C(O)C(F)(F)F.O=C(O)C(F)(F)F.c1ccc(CN2CCC3(CC2)CC(Oc2cccnc2)C3)nc1`, the figure is -13.53%; as for `Cc1nc(CN(Cc2cccs2)C2CCS(=O)(=O)C2)oc1C` (stereo not given), -2.391%; as for `CCNc1cc2c(nn1)CCN(C(=O)c1cc3nc(C)ccc3o1)C2`, 0.3764%.

As for `CN(Cc1cccc(F)c1)C(=O)CS(=O)(=O)Cc1ccc(Cl)c(Cl)c1`, the “Percent Effect” value turned out to be 7.071%. As for `CC(C)(C)Nc1c(C2CCCN(C(=O)C3CC3)C2)nc2ccccn12.Cl` (stereo not given), the figure is 97.63%; as for `Cc1c[nH]c(C(=O)N2CCC(c3nnc(CN(C)CCO)n3C)CC2)c1`, -9.354%; as for `Cc1ccc(N2CCCC(NCCCS(C)(=O)=O)C2)nn1` (stereo not given), 0.9171%. In the case of `CCc1ccc(C(COC)NC(=O)c2ccc(O)nc2)o1` (stereo not given), the “Percent Effect” value is -6.31%. As for `c1ccc(OCC2CC3(CCN(Cc4ccncc4)CC3)CO2)nc1` (stereo not given), the figure is 4.031%; as for `CC(=O)N1CCC(C(=O)N2CCC(=Cc3cccc(F)c3)CC2)CC1`, 0.4533%. As for `O=C(NCCc1cccc(O)c1)NC1CCN(c2ccccc2)C1=O` (stereo not given), the figure is -1.396%; as for `COCC(=O)N1CCOC(c2cccc(-c3cncnc3)n2)C1` (stereo not given), 151.1%; as for `CCc1cc(C(=O)N2CCCC(Cc3ccc(NC)nn3)C2)on1` (stereo not given), 109.6%. As for `CN(C(=O)Cc1c[nH]c2ccccc12)C1CCN(c2ccccn2)CC1`, the figure is -5.005%. As to `COCC(=O)N1CC2=CC(C)(C)COc3ccc(OC)c(c32)C1`, the “Percent Effect” value is on record as 86.58%. As for `COc1ncc(C)cc1NC(=O)COCC(F)(F)F`, the figure is -3.698%; as for `OCC1COCCN(Cc2cc(C3CCCCC3)no2)C1` (stereo not given), -1.346%. As for `CCn1cc(CN2CCC(c3nnc(CN(C)C)n3CC)CC2)cn1`, the figure is -1.722%. Regarding `O=C(CN(Cc1cccs1)C1CCS(=O)(=O)C1)NCCc1cccs1` (stereo not given), the “Percent Effect” value was 4.084%. As for `O=C(c1cnc2c(cnn2C2CCCC2)c1)N1CCCSCC1`, the figure is 112.1%; as for `O=C(c1ccsc1)N1CC(C(=O)N2CCOCC2)C2(CCOCC2)C1` (stereo not given), -0.6494%; as for `O=C(CCc1ccc(Cl)s1)N1CCCC(n2cncn2)C1` (stereo not given), 2.271%. As for `CN(Cc1cccnc1)C[C@H]1CC[C@@H](Cc2ccc3c(cnn3C)c2)O1`, the figure is -1.235%.

`CCCc1cc(NCc2cc(C)on2)n2nccc2n1`: the “Percent Effect” value is reported as 18.67%. As for `CCC(Nc1cccc(Oc2ccc(C#N)cc2)c1)C(N)=O` (stereo not given), the figure is 17.41%; as for `O=C(O)c1c(-c2ccncc2)ncc2c1CCN(Cc1ccco1)C2`, 103.7%; as for `O=C(O)c1cc(-c2cccnc2)cc(S(=O)(=O)N2CCCCCC2)c1`, -2.874%.
